Source: PubChem BioAssay (National Center for Advancing Translational Sciences (NCATS))
This excerpt belongs to a sample that is enriched for hits.
KDM5B inh = Primary screen for KDM5B Histone Demethylases FDH-coupled qHTS; Lysine-specific demethylase 5B (Homo sapiens), Q9UGL1; KDM5B demethylase, FDH-coupled NADH fluorescence (FDH is formaldehyde dehydrogenase); Potency, µM (titrated, usually from 57.7 µM), actives largely listed as inhibitors; hit rate 2.6% among 220,000; AID 1347165, 2019; active = well fitted inhibition curve with a large enough effect; also: nearly all actives have a fitted effect of over 70% in size
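Coupled FDH/NAD⁺ fluorescence readout. KDM5BΔAP 200 nM final; compound titration, 10 min RT preincubation; substrate mix 12.5 µM H3K4me3, 25 µM 2-OG, 50 µM Fe(II), 100 µM ascorbate, 0.25 mM NAD⁺, 0.25 U/mL FDH; ΔRFU over 30 min.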
Of the large screens only hits and unclear results are named; the others gave an inactive call.

O=C(Cn1nc2n(c1=O)CCCC2)NCCC1=CCCCC1	none
O=C(NCC(c1ccco1)N1CCCC1)c1cc(=O)c2cc(Br)ccc2o1 (centres undefined)	none
Cc1cc(C)cc(-c2nc(C3CC(=O)N(c4ccc(Cl)cc4)C3)no2)c1 (centres undefined)	none
CCOC(=O)N1CCC(COc2ccc3c(cnn3CCC(=O)O)c2)CC1	none
Cc1cccc(C)c1NC(=O)CNC(=O)c1cc2ccc(F)cc2nc1C	none
C/C(CCC1CC(C)OC1=O)=N\NC(N)=O (centres undefined)	none
Cc1ccc(N(Cc2ccccc2)C(=O)c2ccc(F)cc2)cc1	none
O=C(NCC1CCCO1)c1cc2c(=O)[nH]c(-c3ccccc3)cn2n1 (centres undefined)	KDM5B inh 22µM
CCc1cnc(N2CCC(COc3ccc4c(cnn4CCC(=O)O)c3)CC2)nc1	KDM5B inh 40µM
COC(=O)CNC(=O)c1nc(-c2ccsc2)c2cnccn12	KDM5B inh 40µM
Cc1cc(C(=O)NCC(F)(F)F)c2c(C3CCNC3)noc2n1 (centres undefined)	none
Fc1ccc(N2CCN(Cc3ncc(-c4ccc(Cl)cc4)o3)CC2)cc1	none
CN(C)S(=O)(=O)c1ccc(Cl)c(C(=O)NCc2ccc(N3CCCC3)nc2)c1	none
C=CCNc1oc(COc2ccccc2OC)nc1C#N	none
Cc1ccc(-c2cc3c(=O)n(CCNC(=O)Cc4cccs4)ccn3n2)cc1C	none
NC(=O)C1CCCN(Cc2ccc(-c3cnc4c(OCc5ccccc5)nccn34)cc2)C1 (centres undefined)	KDM5B inh 28µM
Cc1ccc(NCC(=O)Nc2ccc(CC#N)cc2)c(F)c1	none
COc1ccc(-c2nnc3ccc(NCCc4ccccc4)nn23)nc1	none
O=C(c1ccc(-c2ccc(N3CCCCCC3)nc2)cc1)N1CCCC1	KDM5B inh 25.1µM
COc1ccc(NC(=O)N2CCc3nc(-c4cccc(F)c4)[nH]c3C2)cc1	none
CN1CCc2[nH]cnc2C12CCN(C(=O)c1cc(=O)[nH]c3ccccc13)CC2	KDM5B inh 20µM
O=C(Nc1cccc(Cl)c1)C1CCN(c2ncnc3nc[nH]c23)CC1	none
O=C(NCC(F)(F)F)C1CCCN(c2nc3ncccc3o2)C1 (centres undefined)	KDM5B inh 22.4µM
CCc1cccc(C)c1Nc1c(-c2cccs2)nc2ncccn12	none
CCOc1ccc(CNC(=O)c2ccc3c(c2)nc2n3CCOC2)cc1OC	none
Cc1ccccc1-c1noc(-c2ccccc2C(=O)NCc2ccco2)n1	none
Cc1ccc(C(=O)NCCn2ccn3nc(-c4ccc(F)cc4)cc3c2=O)s1	none
CNCCN1C(=O)CC[C@H]2CN(c3ncc(Cl)cc3F)CC[C@H]21	KDM5B inh 25µM
Cc1cccc(-n2nc(C)c(CCC(=O)NC3CC3)c2Oc2ccc(F)cc2F)c1	none
COc1ccc(C(=O)/C(=C\c2cccc(Br)c2)c2nc3ccccc3o2)cc1	none
Cc1ccc(-n2c(=O)c3c(cnn3C)n(CC(=O)Nc3ccc(C)cc3C)c2=O)cc1	none
N=C1N(C(=O)OCc2ccccc2)/C(=C\C2=CCCCC2)C(Cc2ccccc2)N1Cc1ccccc1 (centres undefined)	none
O=C(C1CCOCC1)N1CCCn2nc(C(O)c3ccccc3)cc2C1 (centres undefined)	none
COc1ccc2c(c1)C(NC(C)=O)C(=O)N2CCOc1ccccc1 (centres undefined)	none
COc1ccc(CNC(=O)CSc2nnc(C)n2C2CC2)cc1OC	none
O=C(NCc1cccs1)c1cc(C2CC2)nc2onc(C3CCNCC3)c12	none
CC(C)c1noc(-c2cn(C3CCN(C(=O)c4cccc5[nH]ccc45)CC3)nn2)n1	KDM5B inh 28µM
CS(=O)(=O)N1CCC(C2CCN(Cc3ccsc3)C2)CC1 (centres undefined)	none
CC1(C)OC(=O)C(=CNc2ccccn2)C(=O)O1	none
O=C1CC(c2noc(-c3cc(F)cc(F)c3)n2)CN1c1ccc(F)c(Cl)c1 (centres undefined)	none
COc1ccc(NC(=O)N2C[C@@H]3C[C@H](C2)c2ccc(NC(=O)Nc4cccc(C#N)c4)c(=O)n2C3)cc1	KDM5B inh 28µM
O=C1NCCCCCCN[C@H]2C[C@H](c3nc(Cc4ccccc4)no3)C[C@@H]12	none
COc1ccc(-c2[nH]c(-c3ccccc3)nc2SCC(=O)NC2CCCC2)cc1	none
O=C(COc1ccccc1)N1CC(c2nnc(-c3ccncc3)o2)C2(CCOCC2)C1 (centres undefined)	none
Cc1ccc(C)c(CN2CCCN(CC(=O)N3CCCC3)S2(=O)=O)c1	none
O=C(N1CCC(NS(=O)(=O)c2cccs2)CC1)N1CC2CC(C1)[C@H]1CCCC(=O)N1C2 (some centres undefined)	none
O=C(CN1CCN(Cc2cccc(Cl)c2)C1=O)NCc1ccc(F)cc1	none
